Measurements published in PubChem BioAssay (Tox21).
Inconclusive results are not listed. Activity calls are given as the source filed them. Unless noted, the call rests on the fitted dose curve; in most records, active means well fitted curve in the direction sought with a large enough effect in the repeat runs; inconclusive means weak or mixed curves; inactive means no such curve, though single readings can be large; an effect the other way counts as inactive or inconclusive.

Columns and labels:
[1] = qHTS assay to identify aromatase inhibitors - cell viability counter screen (AID 743084);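 further: cells stimulated with testosterone during compound exposure; nearly all actives have a fitted effect of over 55% in size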
[2] = molecular target: Aryl hydrocarbon receptor (Homo sapiens) (UniProt P35869); assay: qHTS assay to identify small molecule that activate the aryl hydrocarbon receptor (AhR) signaling pathway (AID 743085);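 further: HG2L7.5c1 human HepG2 liver cells with stably integrated DRE-driven firefly reporter; series mostly up to about 70 µM; nearly all actives have a fitted effect of over 15% in size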
Outline: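 Compounds were tested in HepG2 hepatocellular carcinoma cells harbouring a stably integrated luciferase gene under control of 20 DREs. Increased reporter signal after 24 h treatment at 37C was taken as AhR activation.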

[3] = qHTS assay to identify small molecule that activate the aryl hydrocarbon receptor (AhR) signaling pathway - cell viability counter screen (AID 743086);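 further: HepG2 liver cells carrying the AhR DRE luciferase reporter; series mostly up to about 70 µM; nearly all actives have a fitted effect of over 45% in size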
Outline: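 HepG2-AhR-luc (HG2L7.5c1) cells, 4000/well, treated 24 h at 37 C with compound; viability measured as CellTiter-Fluor fluorescence after 30 min in the same wells as the luciferase read.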

[4] = molecular target: Peroxisome proliferator-activated receptor gamma (Homo sapiens) (UniProt P37231); assay: qHTS assay to identify small molecule agonists of the peroxisome proliferator-activated receptor gamma (PPARg) signaling pathway (AID 743094; active means well fitted activation curve with a large enough effect in the signal ratio in the repeat runs, not every such curve was filed as active; the % refers to the signal ratio)
Outline: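 Compounds dissolved in DMSO were added to PPARg UAS-bla HEK293H cells for 17 h at 37C, and reporter expression was quantified by fluorescence intensity after 1 h with LiveBLAzer B/G FRET substrate.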

[5] = qHTS assay to identify small molecule antagonists of the peroxisome proliferator-activated receptor gamma (PPARg) signaling pathway - cell viability counter screen (AID 743194); further: nearly all actives have a fitted effect of over 55% in size
Outline: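 Cytotoxicity counter screen in PPARg-bla HEK293H cells, same wells as reporter assay. Compounds plus 50 nM rosiglitazone (final) for 17 h at 37 C, then viability read by CellTiter-Glo luminescence.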

[6] = qHTS assay for small molecule agonists of the antioxidant response element (ARE) signaling pathway (AID 743202; active means well fitted activation curve with a large enough effect in the signal ratio in the repeat runs, not every such curve was filed as active; the % refers to the signal ratio)
Outline: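 ARE-bla HepG2 cells (beta-lactamase reporter under the antioxidant response element), plated 5 hours, then exposed to compounds 16 hours at 37 C. LiveBLAzer B/G FRET substrate added for 2 hours at room temperature; fluorescence intensity read.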

[7] = qHTS assay for small molecule agonists of the antioxidant response element (ARE) signaling pathway - cell viability counter screen (AID 743203; calls by dose curve; further: nearly all actives have a fitted effect of over 55% in size)
Outline: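 Following 16 hrs of compound treatment at 37C, HepG2 cells with an ARE-controlled beta-lactamase gene were lysed with CellTiter-Glo. Luminescence was read after 30 min at room temperature.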

[8] = qHTS assay for small molecule activators of the heat shock response signaling pathway - cell viability counter screen (AID 743209); further: nearly all actives have a fitted effect of over 50% in size
Outline: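 Readout: CellTiter-Glo luminescence, 30 min at room temperature. System: HSE-bla HeLa cells, 1500/well, plated overnight. Treatment: compounds in DMSO, 5 h at 37 C.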

[9] = qHTS assay for small molecule activators of the heat shock response signaling pathway (AID 743210; active means well fitted activation curve with a large enough effect in the signal ratio in the repeat runs, with a control signal flat, not every such curve was filed as active; the % refers to the signal ratio; further: series mostly up to about 63 µM)
Outline: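 HSE-bla HeLa cells (beta-lactamase reporter under heat shock response elements), plated overnight, then exposed to compounds 5 h at 37 C; LiveBLAzer B/G FRET substrate added, 2.5 h at room temperature, fluorescence intensity read.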

[10] = qHTS assay to identify small molecule agonists of the peroxisome proliferator-activated receptor delta (PPARd) signaling pathway - cell viability counter screen (AID 743211); further: nearly all actives have a fitted effect of over 55% in size
Outline: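 Counter screen for cytotoxicity run in parallel with the PPARd reporter screen. Beta-lactamase reporter HEK293H cells exposed to compounds 17 h; ATP-based CellTiter-Glo luminescence quantified viability.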

[11] = molecular target: Peroxisome proliferator-activated receptor delta (Homo sapiens) (UniProt Q03181); assay: qHTS assay to identify small molecule agonists of the peroxisome proliferator-activated receptor delta (PPARd) signaling pathway (AID 743212; calls by dose curve)
Outline: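 GeneBLAzer UAS-bla HEK293H cells carrying a PPARδ construct were exposed to compounds at 37 °C. Beta-lactamase activity was read by FRET fluorescence after 2 h at room temperature with LiveBLAzer B/G substrate.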

[12] = molecular target: Bile acid receptor (Homo sapiens) (UniProt Q96RI1); assay: qHTS assay to identify small molecule antagonists of the farnesoid-X-receptor (FXR) signaling pathway (AID 743217; active means well fitted inhibition curve with a large enough effect in the signal ratio in the repeat runs, not every such curve was filed as active; the % refers to the signal ratio)
Outline: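 GeneBLAzer FXR-UAS-bla HEK 293T, CDCA-stimulated (50 uM final). Compound treatment 16 h, 37 °C. Detection: beta-lactamase cleavage of B/G FRET substrate, fluorescence.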

[13] = qHTS assay to identify small molecule agonists of the farnesoid-X-receptor (FXR) signaling pathway - cell viability counter screen (AID 743218); further: nearly all actives have a fitted effect of over 45% in size
Outline: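 Parallel cytotoxicity test: compound-treated (16 h, 37 C) HEK 293T FXR-bla reporter cells were lysed with CellTiter-Glo and luminescence recorded.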

[14] = molecular target: Bile acid receptor (Homo sapiens) (UniProt Q96RI1); assay: qHTS assay to identify small molecule agonists of the farnesoid-X-receptor (FXR) signaling pathway (AID 743220; active means well fitted activation curve with a large enough effect in the signal ratio in the repeat runs, not every such curve was filed as active; the % refers to the signal ratio)
Outline: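 Beta-lactamase reporter under UAS control in GeneBLAzer FXR HEK 293T cells (5000/well) measured with LiveBLAzer FRET substrate after 2 h at room temperature. Compound exposure lasted 16 h at 37C.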

[15] = qHTS assay to identify small molecule antagonists of the farnesoid-X-receptor (FXR) signaling pathway - cell viability counter screen (AID 743221; active means well fitted cell-killing curve with a large enough effect in the repeat runs, not every such curve was filed as active; further: nearly all actives have a fitted effect of over 50% in size)
Outline: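 Multiplexed counter screen: viability of FXR-bla HEK 293T cells under agonist stimulation by chenodeoxycholic acid (50 uM, final) and test compound for 16 h at 37 C, measured by CellTiter-Glo luminescence in the reporter wells.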

[16] = molecular target: Vitamin D3 receptor (Homo sapiens) (UniProt P11473); assay: qHTS assay to identify small molecule agonists of the vitamin D receptor (VDR) signaling pathway (AID 743222; calls by dose curve)
Outline: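 In VDR-bla cells, compound-induced beta-lactamase expression is quantified by FRET substrate fluorescence. Treatment lasts 16 h at 37C; substrate develops 2 h at room temperature.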

[17] = qHTS assay to identify small molecule antagonists of the peroxisome proliferator-activated receptor delta (PPARd) signaling pathway - cell viability counter screen (AID 743213); further: nearly all actives have a fitted effect of over 50% in size
Outline: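 HEK293H PPARd UAS-bla cells, 5 h pre-incubation, compound + L165041 300 nM final, 17 h 37 C; B/G FRET substrate 2 h RT; then CellTiter-Glo 30 min RT, luminescence.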

[18] = molecular target: Vitamin D3 receptor (Homo sapiens) (UniProt P11473); assay: qHTS assay to identify small molecule antagonists of the vitamin D receptor (VDR) signaling pathway (AID 743223; active means well fitted inhibition curve with a large enough effect in the signal ratio in the repeat runs, not every such curve was filed as active; the % refers to the signal ratio)
Outline: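 Cells carrying a VDR-driven beta-lactamase reporter (VDR-bla) were co-treated with compound and 3 nM final 1alpha,25-dihydroxyvitamin D3 for 16 h at 37C; reporter activity was measured as FRET substrate fluorescence after 2 h at room temperature.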

[19] = molecular target: Peroxisome proliferator-activated receptor gamma (Homo sapiens) (UniProt P37231); assay: qHTS assay to identify small molecule antagonists of the peroxisome proliferator-activated receptor gamma (PPARg) signaling pathway (AID 743191; calls by dose curve; further: series mostly up to about 63 µM; nearly all actives have a fitted effect of over 30% in size)
Outline: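 GeneBLAzer PPARg UAS-bla HEK293H cells, 5 h post-plating, exposed to compounds 17 h at 37C. LiveBLAzer B/G FRET substrate added for 1 h at room temperature; beta-lactamase reporter read by fluorescence intensity.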

[20] = molecular target: Peroxisome proliferator-activated receptor delta (Homo sapiens) (UniProt Q03181); assay: qHTS assay to identify small molecule antagonists of the peroxisome proliferator-activated receptor delta (PPARd) signaling pathway (AID 743215; active means well fitted inhibition curve with a large enough effect in the signal ratio in the repeat runs, not every such curve was filed as active; the % refers to the signal ratio;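 further: cells stimulated with agonist L165041 at 300 nM final during compound exposure; series mostly up to about 62 µM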)
Outline: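 HEK293H UAS-bla, PPARd; agonist L165041 300 nM final with cpd in DMSO; 37 C 17 h; FRET substrate, RT 2 h; fluorescence intensity.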

Measured: Potency

Vitamin D3 receptor (Homo sapiens), sequence (P11473 whole entry, looked up): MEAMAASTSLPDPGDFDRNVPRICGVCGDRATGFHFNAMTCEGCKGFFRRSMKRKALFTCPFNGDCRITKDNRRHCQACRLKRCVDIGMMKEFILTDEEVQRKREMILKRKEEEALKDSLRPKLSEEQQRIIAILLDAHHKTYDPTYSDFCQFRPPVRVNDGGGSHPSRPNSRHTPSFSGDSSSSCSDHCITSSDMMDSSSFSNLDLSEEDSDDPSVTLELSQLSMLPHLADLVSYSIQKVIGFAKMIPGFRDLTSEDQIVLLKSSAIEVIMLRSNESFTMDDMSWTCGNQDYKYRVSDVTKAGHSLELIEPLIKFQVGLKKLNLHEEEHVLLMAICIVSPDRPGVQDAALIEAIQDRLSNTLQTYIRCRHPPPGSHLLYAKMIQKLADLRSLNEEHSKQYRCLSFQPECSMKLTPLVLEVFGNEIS
Bile acid receptor (Homo sapiens), sequence (Q96RI1 whole entry, looked up): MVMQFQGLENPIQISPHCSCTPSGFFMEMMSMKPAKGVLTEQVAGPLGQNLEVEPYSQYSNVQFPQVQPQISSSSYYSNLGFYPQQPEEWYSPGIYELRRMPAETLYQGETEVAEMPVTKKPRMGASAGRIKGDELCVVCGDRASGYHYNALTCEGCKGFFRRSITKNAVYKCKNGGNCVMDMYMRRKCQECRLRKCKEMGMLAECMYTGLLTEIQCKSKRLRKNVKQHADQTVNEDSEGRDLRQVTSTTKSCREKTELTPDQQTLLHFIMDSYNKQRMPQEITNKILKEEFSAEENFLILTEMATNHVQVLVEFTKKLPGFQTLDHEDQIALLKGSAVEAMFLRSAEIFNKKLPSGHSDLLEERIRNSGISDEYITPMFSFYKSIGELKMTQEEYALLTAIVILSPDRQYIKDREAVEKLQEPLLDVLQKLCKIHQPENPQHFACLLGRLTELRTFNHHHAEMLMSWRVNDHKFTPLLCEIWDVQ
Aryl hydrocarbon receptor (Homo sapiens), sequence (P35869 whole entry, looked up): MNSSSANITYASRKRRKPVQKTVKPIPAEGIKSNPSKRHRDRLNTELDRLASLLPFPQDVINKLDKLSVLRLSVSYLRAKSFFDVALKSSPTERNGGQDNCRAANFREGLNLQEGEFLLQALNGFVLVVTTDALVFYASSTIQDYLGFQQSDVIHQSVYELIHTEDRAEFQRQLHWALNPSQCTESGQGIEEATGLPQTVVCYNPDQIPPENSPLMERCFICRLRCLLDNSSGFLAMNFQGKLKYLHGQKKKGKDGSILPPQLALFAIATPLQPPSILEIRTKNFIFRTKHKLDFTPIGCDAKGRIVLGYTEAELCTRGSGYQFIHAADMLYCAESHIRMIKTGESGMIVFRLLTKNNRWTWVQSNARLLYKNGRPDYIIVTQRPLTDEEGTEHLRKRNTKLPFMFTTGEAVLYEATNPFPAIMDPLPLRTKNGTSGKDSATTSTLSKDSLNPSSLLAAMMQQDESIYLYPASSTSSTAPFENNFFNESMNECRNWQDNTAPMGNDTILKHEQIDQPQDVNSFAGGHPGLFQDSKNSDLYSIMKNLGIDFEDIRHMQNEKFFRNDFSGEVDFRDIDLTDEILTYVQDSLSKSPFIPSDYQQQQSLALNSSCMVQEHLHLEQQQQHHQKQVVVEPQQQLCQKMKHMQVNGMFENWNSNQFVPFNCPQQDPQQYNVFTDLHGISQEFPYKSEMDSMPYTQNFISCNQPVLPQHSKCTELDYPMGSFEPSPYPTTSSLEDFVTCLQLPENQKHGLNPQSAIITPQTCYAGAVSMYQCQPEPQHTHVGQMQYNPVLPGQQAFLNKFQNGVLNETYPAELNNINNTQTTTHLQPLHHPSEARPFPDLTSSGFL
Peroxisome proliferator-activated receptor gamma (Homo sapiens), sequence (P37231 whole entry, looked up): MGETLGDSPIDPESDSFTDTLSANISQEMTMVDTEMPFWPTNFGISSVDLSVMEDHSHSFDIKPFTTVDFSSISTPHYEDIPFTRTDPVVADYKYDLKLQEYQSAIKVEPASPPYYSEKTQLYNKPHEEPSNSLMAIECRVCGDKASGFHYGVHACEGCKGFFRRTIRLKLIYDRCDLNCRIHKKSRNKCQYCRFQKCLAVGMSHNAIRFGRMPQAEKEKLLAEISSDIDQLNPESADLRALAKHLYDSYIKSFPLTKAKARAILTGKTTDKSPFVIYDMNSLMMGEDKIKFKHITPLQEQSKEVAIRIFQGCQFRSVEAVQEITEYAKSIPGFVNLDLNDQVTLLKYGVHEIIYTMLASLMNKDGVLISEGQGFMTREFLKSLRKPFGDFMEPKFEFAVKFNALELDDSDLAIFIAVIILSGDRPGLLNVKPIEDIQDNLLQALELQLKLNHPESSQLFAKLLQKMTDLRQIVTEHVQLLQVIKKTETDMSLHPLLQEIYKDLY
Peroxisome proliferator-activated receptor delta (Homo sapiens), sequence (Q03181 whole entry, looked up): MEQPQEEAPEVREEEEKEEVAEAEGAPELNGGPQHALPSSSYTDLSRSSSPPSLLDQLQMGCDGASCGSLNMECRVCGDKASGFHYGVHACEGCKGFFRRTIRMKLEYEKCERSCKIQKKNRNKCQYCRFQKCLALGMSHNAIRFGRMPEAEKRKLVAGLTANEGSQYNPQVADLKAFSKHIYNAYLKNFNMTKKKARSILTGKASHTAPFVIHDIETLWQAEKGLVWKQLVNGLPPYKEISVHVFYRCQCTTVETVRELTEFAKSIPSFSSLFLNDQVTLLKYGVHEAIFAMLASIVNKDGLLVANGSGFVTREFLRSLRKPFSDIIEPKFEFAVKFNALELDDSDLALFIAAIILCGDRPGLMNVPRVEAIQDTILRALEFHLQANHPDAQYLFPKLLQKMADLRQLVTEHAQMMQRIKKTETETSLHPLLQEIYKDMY

CN1CCC(OC(c2ccccc2)c2ccccc2)CC1
not listed: [17] | [18] | [19] | [20]
inactive: all other assays above

CC(=O)/C=C/C1C(C)=CCCC1(C)C (stereo unspecified)
not listed: [11] | [13] | [19] | [20]
inactive: all other assays above

COc1ccc(C(C)=O)cc1
not listed: [6] | [10] | [11] | [12] | [13] | [14] | [16] | [20]
inactive: all other assays above

O=C(Cl)c1c(Cl)cccc1Cl
not listed: [12] | [14] | [19]
inactive: all other assays above

CC(=O)SCc1ccco1
not listed: [6] | [9] | [10] | [12]
inactive: all other assays above

COCCO
not listed: [12] | [13] | [14] | [19] | [20]
inactive: all other assays above

CCOc1nc2cccc(C(=O)O)c2n1Cc1ccc(-c2ccccc2-c2nn[nH]n2)cc1
not listed: [6] | [12] | [13] | [14] | [16] | [18]
inactive: all other assays above

CCCCCCCCCCCCCCCC(=O)OC/C=C(C)/C=C/C=C(C)/C=C/C1=C(C)CCCC1(C)C
not listed: [6] | [9] | [11] | [13]
inactive: all other assays above

FC(F)(F)C(F)(F)C(F)(F)C(F)(F)C(F)(F)C(F)(F)CCI
not listed: [19]
inactive: all other assays above
